Shown are actives, neighbours in structure and some others; about 0.24% of the full set was active somewhere.
hcGAS lum: inhibitors of human cGAS; 0.081% of 290,000 active; inhibition, % at 12.5 µM; recombinant h-cGAS, ATP depletion, Kinase-Glo luminescence; Q8N884;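 further: 0% = vehicle reaction and 100% = reaction without DNA for no activity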
Target sequence (Q8N884 whole entry, looked up): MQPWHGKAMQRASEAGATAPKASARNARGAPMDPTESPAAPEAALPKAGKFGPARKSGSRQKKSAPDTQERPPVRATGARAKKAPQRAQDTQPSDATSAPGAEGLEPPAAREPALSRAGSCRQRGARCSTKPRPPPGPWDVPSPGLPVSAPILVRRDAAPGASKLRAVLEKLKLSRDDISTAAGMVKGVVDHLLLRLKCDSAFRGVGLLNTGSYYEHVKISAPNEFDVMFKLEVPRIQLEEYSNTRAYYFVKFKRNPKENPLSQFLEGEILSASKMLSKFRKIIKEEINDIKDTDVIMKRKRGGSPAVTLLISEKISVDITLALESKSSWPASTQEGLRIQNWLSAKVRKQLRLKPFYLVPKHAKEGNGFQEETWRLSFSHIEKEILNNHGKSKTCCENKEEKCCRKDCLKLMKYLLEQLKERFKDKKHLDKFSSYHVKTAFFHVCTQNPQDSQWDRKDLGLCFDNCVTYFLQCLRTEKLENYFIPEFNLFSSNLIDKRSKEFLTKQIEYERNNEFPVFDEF
NPYLR7 agonist: mosquito NPYLR7 agonism. 0.15% of 270,000 active. HEK293T NPYLR7/Galpha15, GCaMP6s calcium fluorescence. AID 1259423. activation, % at 10 µM; in the data active means activation above about 40%;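 further: 0% = vehicle and 100% = reference agonist at the receptor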
mcGAS inh: mouse cGAS inhibition by luminescence. Q8C6L5. recombinant cGAS, Kinase-Glo ATP depletion luminescence. inhibition, % at 12.5 µM. 0.15% of 160,000 active;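 further: 0% = negative control wells and 100% = reference inhibitor with no enzyme activity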
Numbers without * were called inactive; nt = not tested or not shown; ! = a repeat was not active. Unless noted, no stated cut-off is given here; in the data, active means inhibition above about 40%; inactive means the rest.

SMILES	hcGAS lum	NPYLR7 agonist	mcGAS inh
CC(N)=C(C#N)C(=O)Cn1cc(C(F)(F)F)cc(Cl)c1=O	-4	14	nt
Oc1cc(O)c2c(c1)O[C@H](c1cc(O)c(O)c(O)c1)[C@H](O)C2	79*	nt	25
O=c1[nH]c2ccccc2n2c(=S)[nH]nc12	38	0	52*
O=C1/C(=C/c2cc3cc(Br)ccc3o2)Oc2c1ccc(O)c2CN1CCN(CCO)CC1	-2	72*	-3
CNCc1cc(-c2ccc3c(c2)OCO3)ccc1OC	-6	8	nt
Nc1nnc(SCCCOc2ccccc2)s1	-5	12	nt
Cc1cc(Br)cc2c1=NC(=O)C=2c1sc(=S)[nH]c1O	5	-2	94*
Cc1ccc(CN(Cc2ccc(F)cc2)C(=O)CNC2CC2)s1	-9	-3	-7
O=C1c2cccc3c([N+](=O)[O-])ccc(c23)C(=O)N1c1ccc([N+](=O)[O-])cc1	-7	0	-7
CCOC(=O)C1CCCN(CC(=O)N2N=C(c3ccccc3Cl)CC2c2ccc3c(c2)OCO3)C1 (centres undefined)	-4	-2	-4
O=C(CCCc1nc2ccccc2c(=O)[nH]1)N1CCc2sccc2C1	-8	-3	nt
Cc1ccc(-n2nnc(C(=O)NC(C)C)c2-c2ccco2)cc1	-2	-10	0
Cc1cc(C=C2Sc3ccccc3N2C)cc(C)[n+]1Cc1ccncc1	1	51*	-2
Cc1nc2ccccn2c1CN(C)C(=O)CCc1nnc(CCCCc2ccccc2)o1	-5	5	nt
CCOC(=O)c1cc(-c2ccc(N3CCN(C(=O)c4c(F)cc(OC)cc4F)CC3)cc2)n(-c2ccc(F)cc2)n1	-6	27	-6
N=C(N)c1ccc(OCCCCCOc2ccc(C(=N)N)cc2)cc1	4	66*!	nt
COc1cc2c(cc1OC)C(c1ccccc1)N(C(=O)Cc1nc(-c3ccc(C(F)(F)F)cc3)oc1C)CC2 (centres undefined)	-11	5	-9
CCOC(=O)c1cc(C(=O)OCC)c2c(C)cc(C)cc(C)c1-2	-27	-7	nt
Nc1ccc(O)c(C(=O)O)c1	-4	-7	nt
C#CCOCC(O)CN(Cc1ccc(F)cc1)Cc1ccc2c(c1)OCO2 (centres undefined)	-4	9	77*
O=C1/C(=C/c2cccc(Br)c2)Oc2c1ccc(O)c2CN1CCN(CCO)CC1	6	52*	10
CC(CCC(=O)N1CCC(Cc2nncn2C)CC1)N1CCOCC1 (centres undefined)	-1	1	nt
CCN1CCc2c(sc(NC(=O)c3ccc(C(C)=O)cc3)c2-c2nc3ccccc3s2)C1	7	20	2
CCCCc1ccc(C(=O)N2CCC3(CC2)NC(=O)c2cc(F)c(F)cc2N3)cc1	-5	2	-5
COc1ccc(-c2cccc(-c3ccc(NC(=O)c4oc5ccccc5c4C)cc3)n2)cc1	-3	43*	-6
SMILES	hcGAS lum	NPYLR7 agonist	mcGAS inh
COc1cccc2c1C(=O)c1c(O)c3c(c(O)c1C2=O)C[C@@](O)(C(C)=O)C[C@@H]3OC1CC(N)C(O)C(C)O1 (some centres undefined)	61*	-3	nt
CC(=O)NC(C(=O)NC1(C(=O)O)CCCCC1)C(C)C (centres undefined)	-4	-1	nt
O=c1[nH]c2ccc(S(=O)(=O)Nc3ccccc3Oc3ccccc3Cl)cc2o1	10	13	nt
N#CC(=Cc1ccc(Cl)cc1Cl)C(N)=S	-6	7	67*
CC(C)CCCC1CN(C(=O)c2cc3ccccc3[nH]c2=O)CCO1 (centres undefined)	-4	nt	-14
O=C(Nc1ccc(Cl)cc1)N1CCCN(C2CC2)CC1	-8	1	nt
CC(C)(C)OCC(O)CN1CCC(=O)N(CC(=O)C(C)(C)C)Cc2ccccc21 (centres undefined)	4	-4	2
COC(=O)c1c(C)c2c(c(C)c1O)OC(=O)c1c(C)c(Cl)c(O)c(Cl)c1O2	22	-1	-2
CC1CCC2(CC1)OCC(C(=O)NCC1CCCO1)N2C(=O)Cc1ccccc1 (centres undefined)	-7	-3	-3

Source: PubChem (Fisher Drug Discovery Resource Center)
